Unmarked numbers belong to inactive results. Results filed as inconclusive are left out. The source holds several records for some structures; these can differ, active in one and inactive in another. Active and inactive are the calls of the source. Unless noted, the call rests on the fitted dose curve; in most records, active means well fitted curve in the direction sought with a large enough effect in the repeat runs; inconclusive means weak or mixed curves; inactive means no such curve, though single readings can be large; an effect the other way counts as inactive or inconclusive.

Test [1] is described as follows: qHTS assay to identify small molecule antagonists of the androgen receptor (AR) signaling pathway using the MDA cell line in the presence of 0.5 nM R1881 - cell viability counter screen (AID 1259242). Further: nearly all actives have a fitted effect of over 45% in size. Further: potency means the concentration at half of the fitted maximal effect. The procedure, abridged:
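MDA-kb2 cells (human breast carcinoma, stably carrying MMTV-luciferase reporter) were exposed to compounds with 0.5 nM R1881 (final) for 16 hr at 37C, 0% CO2; viability then read as live-cell protease fluorescence (CellTiter-Fluor, 30 min) in the same wells.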
A general note: Quantitative high-throughput screening tests each substance at several concentrations.

The target in test [2] is Estrogen receptor (Homo sapiens) (UniProt P03372). As to the kind of experiment: qHTS assay to identify small molecule antagonists of the estrogen receptor alpha (ER-alpha) signaling pathway using the BG1 cell line in the presence of 0.1 nM 17-beta-estradiol (AID 1259244). Further: nearly all actives have a fitted effect of over 50% in size. The procedure, abridged:
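VM7Luc4E2 cells (endogenous full-length ER-alpha, stable 4xERE-luciferase) were grown 5 days in phenol red-free medium with charcoal-stripped FBS, then exposed 22 h at 37C to compounds plus 0.1 nM (final) 17beta-estradiol; ONE-Glo luminescence read-out.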

Test [3] in a line: qHTS assay to identify small molecule HDAC inhibitors (AID 1259364). Further: top concentration of the series differs between compounds; nearly all actives have a fitted effect of over 45% in size. The method, boiled down:
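Wild-type HCT-116 cells were plated overnight, exposed to compounds for 2 h at 37 °C, then given HDAC-Glo class I/II luminogenic reagent for 30 min at room temperature before luminescence was read.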

Test [4] can be described thus: qHTS assay to identify small molecule HDAC inhibitors - cell viability counter screen (AID 1259365). Further: series mostly up to about 92 µM; nearly all actives have a fitted effect of over 50% in size. The procedure, abridged: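 CellTiter-Glo luminescence (30 min, room temperature) reported viability after a 2 h compound exposure at 37 C. Cells: wild-type HCT-116, 1,500 per well, seeded the night before.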
The nature of test [5]: qHTS assay to identify small molecule agonists of the sonic hedgehog signaling (Shh) pathway - cell viability counter screen (AID 1259366). Further: nearly all actives have a fitted effect of over 50% in size. The procedure, abridged: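 Cytotoxicity counter screen: CellTiter-Fluor reagent added after 23 h compound exposure, then 1 h at 37C and fluorescence read. Cells were 3T3 Gli1-Luc, seeded 2,000 per well and dosed 4 h post-plating.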
The nature of test [6]: qHTS assay to identify small molecule antagonists of the sonic hedgehog signaling (Shh) pathway - cell viability counter screen (AID 1259367). Further: nearly all actives have a fitted effect of over 55% in size. The procedure, abridged:
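Cells: 3T3 Gli1-Luc, 2,000/well, 4 hr pre-incubation. Compounds in DMSO, then conditioned medium. Incubation 24 hr, 37C, 5% CO2. CellTiter-Fluor at 23 hr, 1 hr, fluorescence.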

Test [7] is described as follows: qHTS assay to identify small molecule agonists of the sonic hedgehog signaling (Shh) pathway (AID 1259368; calls by dose curve; further: series mostly up to about 92 µM; nearly all actives have a fitted effect of over 15% in size). The procedure, abridged:
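NIH/3T3-derived 3T3Gli1-Luc cells carrying a stably integrated Gli1 response element–firefly luciferase reporter were plated, left 4 hr at 37 C, then given compounds in DMSO for 24 hr. Luminescence was read 30 min after adding luciferase reagent.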

In test [8] the target is Estrogen receptor beta (Homo sapiens) (UniProt Q92731). In words: qHTS assay to identify small molecule agonists of the estrogen receptor beta (ER-beta) signaling pathway (AID 1259377; active means well fitted activation curve with a large enough effect in the signal ratio in the repeat runs, not every such curve was filed as active; the % refers to the signal ratio). The procedure, abridged: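 Ratiometric beta-lactamase FRET read-out came after 2 h substrate loading at room temperature. It followed 16 h compound treatment at 37C of GripTite HEK293T cells carrying a UAS-bla reporter, plated in 2% charcoal-stripped FBS medium.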

Test [9] has the same target. As to the kind of experiment: qHTS assay to identify small molecule antagonists of the estrogen receptor beta (ER-beta) signaling pathway (AID 1259378; active means well fitted inhibition curve with a large enough effect in the signal ratio in the repeat runs, not every such curve was filed as active; the % refers to the signal ratio). The method, boiled down:
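Antagonist mode: compounds added to beta-lactamase reporter HEK293T ER-beta-UAS cells stimulated with E2 (1nM final), 16 hr at 37C. LiveBLAzer B/G FRET substrate, 2 hours room temperature, fluorescence read-out.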

A short description of test [10]: qHTS assay to identify small molecule agonists of the androgen receptor (AR) signaling pathway in the presence of an antagonist - cell viability counter screen (AID 1259379). Further: nearly all actives have a fitted effect of over 25% in size. Further: potency means the concentration at half of the fitted maximal effect. On activity change, negative = cytotoxicity: series mostly up to about 92 µM. The method, boiled down: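 MDA-kb2 human breast carcinoma cells (stable MMTV-luciferase, AR/GR responsive) were seeded 3,000 cells/well, pre-incubated 5 hr at 37C without CO2, then given 3.0uM nilutamide and compounds at 15 concentrations for 16 hr. Viability was read by CellTiter-Fluor fluorescence.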

Test [11] in a line: qHTS assay to identify small molecule agonists of the estrogen receptor beta (ER-beta) signaling pathway - cell viability counter screen (AID 1259380). Further: nearly all actives have a fitted effect of over 30% in size. The procedure, abridged: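 ER-beta-UAS-bla HEK293T cells in medium with 2% charcoal-stripped FBS were preincubated 6 hr at 37C, dosed with compound in DMSO for 16 hr, then after the bla read, CellTiter-Glo was added for 30 min at room temperature; luminescence recorded.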

Test [12] is described as follows: qHTS assay to identify small molecule antagonists of the estrogen receptor beta (ER-beta) signaling pathway - cell viability counter screen (AID 1259382). Further: series mostly up to about 92 µM; nearly all actives have a fitted effect of over 55% in size. The procedure, abridged:
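ER-beta-UAS-bla HEK293T cells (2,000/well, 2% charcoal-stripped FBS) were pre-incubated 6 hr at 37C, then given compound plus 1nM final 17-beta-estradiol for 16 hr. Viability was read in the same wells by CellTiter-Glo luminescence after 30 min at room temperature.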

The target in test [13] is Estrogen receptor (Homo sapiens) (UniProt P03372). In words: qHTS assay to identify small molecule agonists of the estrogen receptor alpha (ER-alpha) signaling pathway in the presence of an antagonist (AID 1259383; calls by dose curve; further: top concentration of the series differs between compounds; nearly all actives have a fitted effect of over 15% in size). The procedure, abridged: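 VM7Luc4E2 cells (endogenous full-length ER-alpha, 4×ERE-luciferase) were precultured 5 days in phenol red-free medium with 10% charcoal-stripped FBS, given 10.0nM ICI-182,780 (final), then treated with compounds at 15 concentrations for 22hr at 37C; luminescence read with ONE-Glo.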

A short description of test [14]: qHTS assay to identify small molecule agonists or antagonists of the thyroid stimulating hormone receptor (TSHR) signaling pathway - wild type cell line counter screen (AID 1259384; calls by dose curve). The method, boiled down: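 Counter screen in untransfected Hek293: compounds (15-point titration, triplicate) plus phosphodiesterase inhibitor Ro20-1724 added after 18 h plating; 30 min RT. Intracellular cAMP via competitive d2/cryptate immunoassay, 1 h incubation.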

Test [15] addresses Thyrotropin receptor (Homo sapiens) (UniProt P16473). In words: qHTS assay to identify small molecule antagonists of the thyroid stimulating hormone receptor (TSHR) signaling pathway (AID 1259385; calls by dose curve; further: nearly all actives have a fitted effect of over 20% in size). The method, boiled down:
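Antagonist mode: compound-treated TSHR-expressing HEK293 cells were stimulated with 1.5 ng/mL TSH (final) in presence of Ro20-1724 for 30 min at RT. HTRF cAMP detection after 1 h; each compound tested at 15 concentrations, triplicate.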

Test [16] in a line: qHTS assay to identify small molecule agonists of the estrogen receptor alpha (ER-alpha) signaling pathway in the presence of an antagonist - cell viability counter screen (AID 1259386). Further: nearly all actives have a fitted effect of over 30% in size. Further: potency means the concentration at half of the fitted maximal effect. On activity change, negative = cytotoxicity: series mostly up to about 92 µM. The method, boiled down:
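VM7Luc4E2 cells (endogenous full-length ER-alpha, 4×ERE-luciferase) were held 5 days in phenol red-free medium with 10% charcoal-stripped FBS, plated, then given 10.0nM ICI-182,780 and compounds at 15 concentrations for 22hr at 37C; viability read by CellTiter-Fluor fluorescence.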

Test [17] is described as follows: qHTS assay to identify small molecule antagonists of the sonic hedgehog signaling (Shh) pathway (AID 1259369; calls by dose curve; further: nearly all actives have a fitted effect of over 45% in size). The method, boiled down:
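NIH/3T3-derived 3T3Gli1-Luc cells with stably integrated Gli1-Luc reporter were preincubated 4hr at 37 C, then given compounds in DMSO plus Shh conditioned medium and incubated 24hr. Firefly luciferase luminescence read after 30min reagent at room temperature.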
On the % scale 0 is the no-effect control and ±100 the full control effect.

Thyrotropin receptor (Homo sapiens), sequence (P16473 whole entry, looked up): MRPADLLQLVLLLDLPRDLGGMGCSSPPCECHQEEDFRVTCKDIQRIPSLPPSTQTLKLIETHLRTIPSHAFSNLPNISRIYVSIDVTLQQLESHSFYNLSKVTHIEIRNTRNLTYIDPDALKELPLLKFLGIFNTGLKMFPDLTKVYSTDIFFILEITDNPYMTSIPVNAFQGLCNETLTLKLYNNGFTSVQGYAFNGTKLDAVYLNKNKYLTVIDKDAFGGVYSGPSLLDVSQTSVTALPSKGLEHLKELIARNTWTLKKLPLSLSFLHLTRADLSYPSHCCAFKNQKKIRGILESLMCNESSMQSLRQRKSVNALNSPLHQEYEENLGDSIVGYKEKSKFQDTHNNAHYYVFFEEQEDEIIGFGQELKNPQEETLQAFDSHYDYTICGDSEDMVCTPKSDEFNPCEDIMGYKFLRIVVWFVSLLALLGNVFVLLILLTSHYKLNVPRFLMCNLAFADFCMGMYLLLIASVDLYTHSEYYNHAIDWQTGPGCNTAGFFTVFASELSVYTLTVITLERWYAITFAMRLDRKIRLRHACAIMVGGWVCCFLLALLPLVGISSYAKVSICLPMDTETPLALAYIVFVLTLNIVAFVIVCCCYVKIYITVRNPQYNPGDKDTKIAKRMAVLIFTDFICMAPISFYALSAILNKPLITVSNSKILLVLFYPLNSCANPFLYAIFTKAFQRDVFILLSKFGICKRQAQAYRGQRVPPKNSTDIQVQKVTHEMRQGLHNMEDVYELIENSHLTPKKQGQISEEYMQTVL
Estrogen receptor (Homo sapiens), sequence (P03372 whole entry, looked up): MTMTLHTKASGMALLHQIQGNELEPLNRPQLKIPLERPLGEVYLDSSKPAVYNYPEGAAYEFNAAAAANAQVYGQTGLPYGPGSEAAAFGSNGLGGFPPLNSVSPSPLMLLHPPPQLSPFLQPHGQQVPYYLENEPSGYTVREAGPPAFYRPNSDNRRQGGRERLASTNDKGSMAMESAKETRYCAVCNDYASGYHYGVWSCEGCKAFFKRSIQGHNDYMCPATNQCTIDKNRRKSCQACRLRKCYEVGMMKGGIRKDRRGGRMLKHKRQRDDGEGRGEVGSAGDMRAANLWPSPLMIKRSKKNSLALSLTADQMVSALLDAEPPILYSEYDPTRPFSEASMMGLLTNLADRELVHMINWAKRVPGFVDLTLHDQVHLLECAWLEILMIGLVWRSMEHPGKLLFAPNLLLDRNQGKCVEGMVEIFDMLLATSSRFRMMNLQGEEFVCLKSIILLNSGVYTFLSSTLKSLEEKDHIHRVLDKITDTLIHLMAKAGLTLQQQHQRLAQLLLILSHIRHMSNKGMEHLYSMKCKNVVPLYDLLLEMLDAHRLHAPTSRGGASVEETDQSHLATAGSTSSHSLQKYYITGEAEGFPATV
Estrogen receptor beta (Homo sapiens), sequence (Q92731 whole entry, looked up): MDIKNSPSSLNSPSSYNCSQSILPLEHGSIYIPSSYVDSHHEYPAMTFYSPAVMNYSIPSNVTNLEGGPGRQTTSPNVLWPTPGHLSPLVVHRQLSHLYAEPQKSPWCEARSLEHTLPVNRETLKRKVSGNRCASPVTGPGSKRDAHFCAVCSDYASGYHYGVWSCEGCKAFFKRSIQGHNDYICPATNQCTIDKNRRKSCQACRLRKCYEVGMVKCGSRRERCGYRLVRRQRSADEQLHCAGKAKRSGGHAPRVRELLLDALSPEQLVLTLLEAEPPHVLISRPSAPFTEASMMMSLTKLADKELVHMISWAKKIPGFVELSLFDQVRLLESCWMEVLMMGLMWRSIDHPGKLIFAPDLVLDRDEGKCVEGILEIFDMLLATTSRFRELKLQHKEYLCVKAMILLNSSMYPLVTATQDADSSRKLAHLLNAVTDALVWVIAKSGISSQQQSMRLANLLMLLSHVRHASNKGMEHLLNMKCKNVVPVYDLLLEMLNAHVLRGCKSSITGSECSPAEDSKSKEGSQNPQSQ

Consider `O=[Se](O)O`, for which the Potency in test [1] is 13.7 µM (active); in test [10] it was 8.64 µM (active); in test [16], 38.6 µM (active). In test [1], the viability change, negative = cytotoxic was -4.23% [at 19 µM]. The activity change, negative = inhibition in [2] is -20.4% [at 19 µM]. Also, the Potency result in test [3], in [5], in test [6], in test [7], in test [8] and in test [9] was “inactive” throughout. Moreover, the Potency entry in test [12], in [13], in test [14] and in [15] was “inactive” throughout. Also, the result in test [4] was inactive. In addition, the activity change, negative = cytotoxicity is 1.8% [at 19 µM] in [11] and 10.8% [at 19 µM] in [16].

As for `CC(=O)Nc1ccc2c(c1)Cc1cc(NC(C)=O)ccc1-2`, the Potency result in test [1], in test [2], in test [3], in [5], in test [6] and in [7] was “inactive” in each case. For the same molecule, the Potency result in [10], in [11], in test [12], in [13], in test [14] and in test [15] was “inactive” each time. Also, in test [16], the Potency entry was “inactive”. In addition, the outcome in [4] was inactive.

As for `C=CCNCC=C`, the Potency result in [1], in test [2], in test [5], in [6], in test [7] and in test [17] was “inactive” throughout. Besides, the Potency result in test [10], in test [11], in [12], in test [13] and in test [16] was “inactive” each time. Further, in test [4], the molecule was called inactive.

With `NCCOCCO`, the Potency result in [1], in test [2], in test [3], in [5], in test [6] and in [7] was “inactive” each time. The Potency result in test [17], in test [8], in test [9], in test [10], in [11] and in test [12] was “inactive” throughout. The Potency entry in [13] and in test [16] was “inactive” throughout. Also, the molecule was called inactive in [4].

On to `Brc1nc2ccccc2s1`, for which the Potency entry in test [1], in test [2], in [3], in test [5], in test [6] and in test [7] was “inactive” throughout. Besides, the Potency result in test [8], in test [9], in test [10], in [11], in test [12] and in [13] was “inactive” each time. Besides, the Potency entry in [15] and in test [16] was “inactive” in each case. For the same molecule, the molecule was called inactive in test [4].

Turning to `Cc1ccc(C(C)(C)C)cc1`, the Potency result in test [1], in test [2], in [5], in [6], in [7] and in [17] was “inactive” throughout. The Potency entry in [10], in test [11], in [12], in [13], in test [14] and in test [15] was “inactive” throughout. Moreover, the outcome in [4] was inactive.

In the case of `C=CN1CCCC1=O`, the Potency result in test [1], in [2], in test [3], in [5], in test [6] and in test [7] was “inactive” in each case. Further, the Potency entry in test [10], in test [11], in test [12], in test [13] and in test [16] was “inactive” each time. Further, in test [4], the molecule was classed as inactive.

For `c1ccc2cc3ccccc3cc2c1`, the Potency result in test [1], in [2], in test [5], in test [6], in [7] and in test [17] was “inactive” throughout. In addition, the Potency result in [8], in test [10], in test [11], in [12], in test [13] and in [15] was “inactive” each time. Further, in [4], the call was inactive.

The record behind these values is PubChem BioAssay (Tox21).
